In test [1] the target is T1, Aspartate--tRNA(Asp/Asn) ligase (Mycobacterium tuberculosis (strain ATCC 25618 / H37Rv)) (UniProt P9WFW3). Note: in the data most compounds retested in dose-response had high values.
T1 sequence (whole entry): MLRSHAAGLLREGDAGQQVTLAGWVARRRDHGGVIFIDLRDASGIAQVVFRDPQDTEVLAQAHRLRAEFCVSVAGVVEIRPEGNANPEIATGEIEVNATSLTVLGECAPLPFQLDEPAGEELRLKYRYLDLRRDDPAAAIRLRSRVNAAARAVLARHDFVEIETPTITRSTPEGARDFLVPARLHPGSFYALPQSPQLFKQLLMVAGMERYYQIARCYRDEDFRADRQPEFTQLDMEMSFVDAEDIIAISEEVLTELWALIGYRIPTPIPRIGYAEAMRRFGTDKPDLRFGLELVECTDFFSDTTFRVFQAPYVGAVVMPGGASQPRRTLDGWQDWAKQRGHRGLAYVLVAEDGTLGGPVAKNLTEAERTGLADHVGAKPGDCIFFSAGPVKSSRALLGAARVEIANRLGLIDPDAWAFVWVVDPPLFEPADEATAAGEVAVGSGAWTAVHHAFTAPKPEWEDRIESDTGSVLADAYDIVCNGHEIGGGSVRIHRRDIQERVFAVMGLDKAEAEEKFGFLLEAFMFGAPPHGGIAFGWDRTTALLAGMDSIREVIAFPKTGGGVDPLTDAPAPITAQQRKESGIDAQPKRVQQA
Briefly: Assay for Asp RNA synthetase-1 from Mycobacterium tuberculosis. Type of test: functional. Details: scale not given: direction of the effect not stated beside the values. Conditions: 30 µM.

Test [2] addresses Shiga toxin 2 (Escherichia coli O157:H7) (UniProt P09385+P09386). Briefly: E. coli 0.157:H7 Shiga Toxin SOP - stx2 screening assay. Type of test: functional. More on the design: scale not given: direction of the effect not stated beside the values. Conditions: 30 µM.

As to `Cc1ccc2oc(C(=O)N3CCC(C(=O)N4CCCC4)CC3)cc2n1`, the Percent Effect in test [1] is 1.57%; in test [2], -16.4%.
`O=C1CCCN1CC1CN(C(=O)CC2CCCC2)Cc2nccn2C1` (configuration not stated): the Percent Effect in test [1] was 4.01%; in test [2] it was -4.12%.
For `Cc1cnn(CC2CCCCN2C(=O)c2ccc3nnc(C)n3c2)c1` (configuration not stated) the same measures were 10.3% and 21.9%.
In the case of `Cc1ccc(NC2CCN(C(=O)COCC(F)(F)F)CC2)nn1`, the Percent Effect in test [1] is -0.48%; in test [2], -13.9%.
Take `COc1ccc(CN2CCn3cc(Cn4cccn4)nc3C2)cc1`: the Percent Effect is 6.63% in test [1] and -37.1% in test [2].
On to `CCOC1COC2(CCN(Cc3cccc(F)c3)CC2)C1` (configuration not stated), for which the Percent Effect is -3.19% in test [1] and -3.58% in test [2].
For `CN1CCN(Cc2ccccc2CNC(=O)c2ccc(Br)cc2)CC1` the same measures were -0.466% and 0.652%.
With `Cc1ccc(C)c(OC2CCN(C(=O)c3ccc(C)[nH]c3=O)CC2)c1`, the results for the Percent Effect in test [1] and in test [2] were -5.01% and 16%, respectively.
For `NC(=O)NCC1CCCCN1C(=O)c1cccc(C(F)(F)F)c1` (configuration not stated), in that order: 2.58% and 11.1%.
Take `O=C(NCc1cc[nH]n1)NCC(O)c1ccc(F)cc1F` (configuration not stated): the Percent Effect in test [1] is 4.01%; in test [2] it was -25%.
On to `OC1(Cn2ccc3ccncc32)CCN(Cc2ccccn2)CC1`, for which the Percent Effect in test [1] is -0.402%; in test [2], -26.5%.
For `O=C(COc1ccc2c(c1)CCC2)N1CCOCC1c1ncon1` (configuration not stated) the same measures were -4.77% and 22.5%.
Consider `Cn1cc(CNCC2Cn3nnc(-c4ccccc4)c3CO2)cn1` (configuration not stated), for which the Percent Effect in test [1] is 5.57%; in test [2], -42.7%.
For `COc1ncccc1C(=O)NCC(C)Oc1cccnc1` (configuration not stated), in that order: -5.57% and -2.36%.
`CCOC(=O)N1CCN(Cc2ccc(OCc3nccn3C)cc2)CC1`: the Percent Effect in test [1] is -4.7%; in test [2] it was -21.9%.
Take `Cc1ccc2c(ccn2CCC(=O)N2CCC(C(N)=O)CC2)c1`: the Percent Effect in test [1] is 0.842%; in test [2] it was -2.06%.
For `Cc1ncc(CNC(=O)N(C)C2CCN(c3ccccc3)C2=O)s1` (configuration not stated), in that order: -3.19% and 24.6%.
For `CNc1cc(CNC(=O)c2ccccn2)nc(-c2ccncc2)n1` the same measures were -1.21% and 5.89%.
For `CC(C)n1ncc2c1NC(=O)CC21C(=O)Nc2c(Cl)cccc21` (configuration not stated), in that order: 4.56% and -7.34%.
Turning to `CCc1nccn1C1CCCN(C(=O)c2ccc3[nH]c(=O)[nH]c3c2)C1` (configuration not stated), the Percent Effect in test [1] is -9.98%; in test [2] it was -46.4%.
`CN(Cc1cn2c(n1)CN(C1CCOC1)CC2)Cc1ccco1` (configuration not stated): the Percent Effect was 4.4% in test [1] and -24.2% in test [2].
As to `Cc1ccc(N2CCC3(CCCN(C(=O)c4cccnc4)C3)C2)nn1` (configuration not stated), the Percent Effect was 8.13% in test [1] and -11% in test [2].
Consider `CN(C)C(=O)c1ccc2c(c1)N(C)C(CC(=O)NCc1ccno1)CO2` (configuration not stated), for which the Percent Effect was -2.42% in test [1] and -9.52% in test [2].
For `CN1C[C@H]2CCN(C(=O)NC3CCCC3)CC[C@H]2S1(=O)=O` the same measures were 2.12% and -19.5%.
For `O=C(Cc1ccc2c(c1)OCO2)N1CCCN(c2ccccc2)CC1`, in that order: 3.17% and 3.72%.
In the case of `CSc1ccc(CNC(c2ccccc2)c2nccn2C)cc1` (configuration not stated), the Percent Effect in test [1] was 3.61%; in test [2] it was -1.22%.
On to `CCc1ncc(C(=O)N2CCCCC2Cn2cccn2)s1` (configuration not stated), for which the results for the Percent Effect in test [1] and in test [2] were -4.28% and 15.5%, respectively.
Regarding `CN(CCCC#N)C1CCCN(Cc2noc(C3CC3)n2)C1` (configuration not stated), the Percent Effect in test [1] is -2.54%; in test [2], 7.14%.
For `O=C(Cn1nc(-c2ccc(F)cc2)oc1=O)Nc1ccccc1`, in that order: -1.5% and -19.2%.
In the case of `Cc1ncc(CN(C)CC2CCCN2c2cccnn2)s1` (configuration not stated), the Percent Effect in test [1] turned out to be 3.27%; in test [2], 9.48%.
For `CCn1c(NCc2ccco2)nc2c(C)nn(C)c2c1=O`, the figures for the Percent Effect in test [1] and in test [2] were -3.66% and -41.1%, respectively.
As for `CS(=O)(=O)NCCCN1CCCC1Cc1ccccc1` (configuration not stated), the Percent Effect in test [1] was -3.08%; in test [2] it was -0.572%.
For `CCN(Cc1cccc(Cl)c1)Cc1nc2c(cnn2C)c(=O)[nH]1`, the Percent Effect in test [1] was -2.28%; in test [2], 31.3%.
Turning to `CCCNC(=O)CN1CCC(C(=O)Nc2cnn(CC)c2)CC1`, the Percent Effect in test [1] was 0.927%; in test [2], 20.3%.
For `Oc1cc(CCC2CCCCN2)cc(-c2ccncc2)c1` (configuration not stated), in that order: 2.44% and -42.2%.
For `CC(C)c1nc(C2CCCN(C(=O)Cc3cccnc3)C2)no1` (configuration not stated), in that order: -2.44% and 23.6%.
On to `CC(C)OCC(=O)N1CCCN(Cc2ccc(C#N)cc2)CC1`, for which the Percent Effect in test [1] was -0.7%; in test [2], 27.2%.
For `CC(C)(C)c1cn2nc(N3CCCC3Cn3cncn3)sc2n1` (configuration not stated), in that order: -3.59% and -12.7%.
For `CCOC(=O)CNC(=O)N1CCN(c2ncccn2)CC1` the same measures were 4.73% and -21.7%.
For `CCOCC1CN(Cc2ccoc2)Cc2nn(CC3CC3)cc21` (configuration not stated), in that order: 6.32% and -16.8%.
As to `COc1cccc(N2CCN(CC(O)c3cc(C)sc3C)CC2)c1` (configuration not stated), the Percent Effect amounted to 0.432% in test [1] and 6.38% in test [2].
In the case of `O=c1c2cnc(N3CCCCC3)nc2ccn1-c1ccccc1`, the results for the Percent Effect in test [1] and in test [2] were -0.697% and -17.9%, respectively.
For `COCCC(=O)N1CCC2(CN(Cc3ccc(OC)c(F)c3)C2)C1` the same measures were -0.524% and -4.43%.
On to `N#Cc1ccc(S(=O)(=O)NC(=O)C2CC2)c(C(F)(F)F)c1`, for which the Percent Effect in test [1] is 4.77%; in test [2] it was 9.71%.
For the molecule `O=C(CN1CC(n2cccn2)C1)NCCc1c[nH]c2ccccc12`, the Percent Effect in test [1] is -0.903%; in test [2], -2.74%.
For `COCCNC(=O)Cn1nc(C(C)C)c2cnn(C(C)(C)C)c2c1=O`, in that order: -1.87% and 5.6%.
For `N#Cc1ccccc1OCCN1CCCC1Cn1cccn1` (configuration not stated) the same measures were -0.558% and 2.91%.
As for `CC(C(=O)N1CCCC1)N1CCC(c2nccn2Cc2cscn2)CC1` (configuration not stated), the values for the Percent Effect in test [1] and in test [2] were 1.8% and -3.75%, respectively.
Regarding `Cc1nc(CN(C)C2CCCN(c3cccnn3)C2)no1` (configuration not stated), the results for the Percent Effect in test [1] and in test [2] were -6.37% and -10.7%, respectively.
For `O=C(CCc1cc(O)no1)N1CCCC(COc2ccc(F)cc2)C1` (configuration not stated), in that order: -2.45% and -19.8%.
For `CCN1CCn2nc(CCC(=O)N3CCCC3)cc2C1`, in that order: -0.386% and -5.54%.

(Values after ChEMBL document CHEMBL3988442, “University of Dundee, Small-Polar-MMV Screening Library” (2021).)
